Reference: PubChem BioAssay AID540335 (Broad Institute, 2011)
Out of some 1,300 compounds screened, about 270 (21%) were called active.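 How the source made its calls: active means dose-dependent rise or fall in viability, either side of zero, with half-maximal concentration at or below a set limit; inconclusive means flat curve at 30 to 70% viability loss, or poor fit; inactive means flat within 30% either way, or potency beyond limit.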 Only a sample is shown. Results with a measured potency or affinity are listed apart.

assay: A375 melanoma cell viability reduction, dose response, counter-screen for MITF modulator project, cherry-pick samples, set 2 (AID 540335); settings: CellTiter-Glo ATP luminescence, 24 h; series mostly up to 35 µM;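 further: A375 human melanoma cells which do not depend on MITF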

SMILES	outcome
CCOC(=O)CSC1=NC(=O)/C(=C/c2ccc(OC)cc2)S1	inactive
N/C(=N\OC(=O)c1ccc(Cl)cc1Cl)c1ccncc1	inactive
COCc1cc(C)nc2sc(C(=O)Nc3ccc(OC)cc3)c(N)c12	inactive
O=C1c2ccccc2C(=O)N1CCOc1ccccc1	inactive
CN1CCN(CCCOc2ccc(-c3ccccc3)cc2)CC1	inactive
CN=c1scc(-c2ccccc2F)n1/N=C/c1ccc[nH]1	inactive
Cc1ccc(NC(=O)CCC(=O)N/N=C/c2ccc([N+](=O)[O-])o2)cc1C	inactive
CC1CC(C)C[N+](=C2C=C(N3CCCC3)CC(C)(C)C2)C1 (stereo unspecified)	inactive
O=C(Cn1cc(/C=C\[N+](=O)[O-])c2ccccc21)Nc1ccccc1	inactive
Cc1ccc(NC(=O)c2ccc([N+](=O)[O-])o2)cc1S(=O)(=O)N1CCOCC1	inactive
COc1ccc2oc(C(=O)Nc3ccc(S(=O)(=O)N(C)C4CCN(C)CC4)cc3)c(C)c2c1	inactive
C/C(=N\NC(=O)C(C)Oc1ccc([N+](=O)[O-])cc1)c1ccccn1 (stereo unspecified)	inactive
CC(Oc1ccccc1)C(=O)Nc1nc(-c2ccccn2)cs1 (stereo unspecified)	inactive
CC(C)C(=O)N1CCN(c2ccc(NC(=O)c3ccc([N+](=O)[O-])o3)cc2)CC1	inactive
CC(C)(C)NC(=O)CCN(/N=C/c1ccc([N+](=O)[O-])o1)C1=NS(=O)(=O)c2ccccc21	inactive
Cc1c(N=C2C=CC(=O)c3ccccc32)c(=O)n(-c2ccccc2)n1C	inactive
COc1cc(/C=N/NC(N)=O)c(Br)cc1OCC(=O)Nc1ccccc1C	inactive
COc1cc(CN2CCC(Cc3ccccc3)CC2)cc(OC)c1OC	inactive
COc1ccc(S(=O)NC2CCCCC2)c(OC)c1C (stereo unspecified)	inactive
O=C(c1nnsc1S(=O)(=O)c1ccc(Cl)cc1)N1CCOCC1	inactive
Cc1cc(C)c[n+](C2=C([O-])c3ccccc3C(=O)/C2=N\S(=O)(=O)c2cccs2)c1	inactive
O=C(CCl)Nc1cccc(Oc2ccccc2)c1	inactive

SMILES	outcome
CC(=O)N1CCc2c(sc(NC(=O)c3ccc([N+](=O)[O-])o3)c2C#N)C1	inactive
O=C(CC(=O)c1ccccc1)Nc1ccccn1	inactive
CN(c1cccc(NC(=O)COc2ccc(Cl)cc2Cl)c1)S(C)(=O)=O	inactive
O=C1Nc2ccc(Br)cc2/C1=C/C(=O)c1ccc2c(c1)OCO2	inactive
COc1ccc(/C=N/Nc2cc(C)nc(-n3nc(C)cc3C)n2)c(OC)c1	inactive
Cc1ccc(S(=O)(=O)/N=C2\C(=O)c3ccccc3C([O-])=C2n2cc[n+](CCC(C)C)c2)cc1	inactive
CCC(=O)N1CCN(c2ccc(NC(=O)c3ccc([N+](=O)[O-])o3)cc2)CC1	inactive
CCN(CC)CCNC(=O)c1c(C)n(-c2ccccc2)c2cc(Br)c(OC)cc12	inactive
O=C(Cn1ncc(Cl)c(Cl)c1=O)c1ccc(Cl)cc1	inactive
O=C(Cn1ncc(Cl)c(Cl)c1=O)N1CCN(Cc2ccccc2)CC1	inactive
O=C(COC(=O)CCN1C(=O)/C(=C\C=C\c2ccccc2)SC1=S)Nc1cc(F)ccc1F	inactive
CC(C)(C)c1ccc(C(=O)Nc2sc3c(c2C(=O)O)CCC3)cc1	inactive
CCN1/C(=C/c2cc[n+](C)cc2)C=Cc2cc(C)ccc21	inactive
O=C(Nc1ccc(F)cc1F)c1cc2ccccc2oc1=O	inactive
CC1CCC/C=C/C(=O)c2c(O)cc(O)cc2CC(=O)O1 (stereo unspecified)	inactive
COc1ccc(C(=O)/C=C/C(=O)N(CC(=O)NC2CCCCC2)Cc2ccccc2OC)c(O)c1	inactive
O=C1CCC2S/C(=C/Nc3ccc(C(F)(F)F)cc3)C(=O)N12 (stereo unspecified)	inactive
CCCC(=O)N1CCN(c2ccc(NC(=O)c3ccc([N+](=O)[O-])o3)cc2Cl)CC1	inactive
COc1ccc(NC(=O)CCC(=O)N/N=C/c2ccc([N+](=O)[O-])s2)cc1	inactive
CCCCNC(=O)Nc1ccc(C2SCCS2)cc1	inactive
N=c1n(CC(=O)c2ccc(Br)cc2)c2ccccc2n1Cc1ccccc1	inactive
O=C(Nc1ccccn1)c1ccc(Br)s1	inactive

SMILES	outcome
O=C(N/N=C/c1ccc([N+](=O)[O-])s1)c1cccc(Br)c1	inactive
Cc1ccc(NCC(=O)N/N=C\c2ccc([N+](=O)[O-])o2)cc1	inactive
Cc1c(C(=O)Nc2ccc(S(=O)(=O)N(C)C3CCN(C)CC3)cc2)oc2c(Cl)cccc12	inactive
COc1cc(SC)ccc1C(=O)Nc1ccc(Br)cn1	inactive
COc1cc(SC)ccc1C(=O)Nc1ncc(C)s1	inactive
O=C(CNC(=O)c1ccccc1)N/N=C/c1ccc([N+](=O)[O-])s1	inactive
O=C(Nc1cccc(S(=O)(=O)N2CCCCC2)c1)c1ccc([N+](=O)[O-])o1	inactive
Cc1nc2ccccn2c1C(=O)N/N=C/c1ccc([N+](=O)[O-])o1	inactive
Cc1nc(SCC(=O)Nc2ccc(CN3CCCC3)cc2)c2c(C)c(C)sc2n1	inactive
Cc1ccc2oc(C(Cl)(Cl)Cl)cc(=O)c2c1	inactive
CCN(CC)S(=O)(=O)c1ccc(N2CCCC2)c(NC(=O)c2ccc([N+](=O)[O-])o2)c1	inactive
O=C(Nc1cccnc1Cl)c1cc(-c2ccco2)on1	inactive
O=C(Nc1ccc(N2CCN(C(=O)c3ccccc3)CC2)cc1)c1ccc([N+](=O)[O-])o1	inactive
O=C(CCl)N1CCN(S(=O)(=O)c2ccc3c(c2)CCC3)CC1	inactive
Cc1cc(C)c2c(N)c(C(=O)Nc3ncc(C)s3)sc2n1	inactive
O=C(CCl)N(c1ccccc1)c1c[nH]c2ccccc12	inactive
O=C(Nc1ccccc1)NN(C(=O)CCl)c1ccccc1	inactive
N#C/C(=C\c1ccc(OCc2ccc(C(=O)O)cc2)cc1)C(=O)N1CCOCC1	inactive
O=C(C#Cc1ccccc1)c1cccc([N+](=O)[O-])c1	inactive
COc1cccc(-c2ccc3c(N)c(C(=O)NC4CC4)sc3n2)c1	inactive
COc1ccc(C)cc1Nc1nc(N)c2cc(OC)c(OC)cc2n1	inactive
O=C(Nc1ccc([N+](=O)[O-])cc1)c1ccccc1	inactive

SMILES	outcome
O=C(O)c1ccc(C(=O)Nc2ccc(F)cc2)cc1	inactive
Cn1cc([N+](=O)[O-])c(C(=O)Nc2nc(-c3ccc(Cl)cc3)cs2)n1	inactive
COc1ccc(C(NC(C)=O)c2ccc3cccnc3c2O)c(OC)c1 (stereo unspecified)	inactive
COc1cc(OC)cc(C(=O)Nc2ccc3c(c2)OCCO3)c1	inactive
COc1cccc(NC(=O)Nc2cccc(C(=O)O)c2)c1	inactive
COC(=O)CCS(=O)(=O)c1nc(-c2ccccc2)cc(C(F)(F)F)n1	inactive
Cc1nc(C)c(C(=O)N/N=C/c2cc(Br)ccc2O)s1	inactive
O=C(N/N=C/c1cccc2cccnc12)c1ccccc1O	inactive
Cc1ccc(C#CC[N+]2(CC#Cc3ccc(C)cc3)CCCCC2)cc1	inactive
O=C(Nc1nc(-c2ccccn2)cs1)c1ccc([N+](=O)[O-])o1	inactive
CS(=O)(=O)N1CCN(c2ccc(NC(=O)c3ccc([N+](=O)[O-])o3)cc2)CC1	inactive
Cc1cccc(NC(=O)c2ccc([N+](=O)[O-])o2)c1C	inactive
COc1cc(/C=N/N=C(N)N)ccc1OCc1ccc(Cl)cc1	inactive
Cc1cc(NC(=O)c2ccc([N+](=O)[O-])o2)ccc1NC(=O)c1ccco1	inactive
COc1ccccc1NS(=O)(=O)c1cc(NC(=O)c2ccc(Cl)nc2)ccc1Cl	inactive
CCCCNc1nc(=S)n(-c2ccccc2)c(C)c1C(C)=O	inactive
CC(=O)Nc1ccc2c(c1)ncn2-c1ccccc1	inactive
CC(=O)Nc1ccc(-c2nc3ccccc3o2)cc1	inactive
Cn1nc([N+](=O)[O-])nc1S(C)(=O)=O	inactive
CS(=O)(=O)c1ncc(Cl)c(C(=O)Nc2ccc(N3CCOCC3)cc2)n1	inactive
O=C(c1ccc(S(=O)(=O)Cc2ccccc2Cl)c([N+](=O)[O-])c1)N1CCN(c2ccccn2)CC1	inactive
O=C(Cc1ccc2c(c1)OCO2)NN=Cc1ccc([N+](=O)[O-])o1	inactive

SMILES	outcome
Cn1nnnc1Sc1ncnc2scc(-c3cccs3)c12	inactive
O=C(NC1CCCC(C(F)(F)F)C1)c1ccc([N+](=O)[O-])o1 (stereo unspecified)	inactive
CC(O)CNC(=O)C1CCN(Cc2ccc(OCc3ccccc3)cc2)CC1 (stereo unspecified)	inactive
CCCN1CCC(NCc2cn(C)nc2-c2ccc(Oc3ccccc3)cc2)CC1	inactive
O=C(O)c1ccc(N/N=C/c2ccc3nccnc3c2)cc1	inactive
CN(C)CCCNC(=O)/C(=C\c1ccc(-c2ccc(Br)cc2)o1)NC(=O)c1ccccc1	inactive
CCOCCCNC(=O)/C(C#N)=C/c1ccc([N+](=O)[O-])o1	inactive
Cc1ccc(-c2nc(C(=O)NCCCN(C)C)cc3c2[nH]c2ccccc23)cc1	inactive
Cc1ccc(C(=O)N/C(=C\c2ccc(-c3ccccc3[N+](=O)[O-])o2)C(=O)NCCN(C)C)cc1	inactive
CCN(CC)CCC(=O)N1C/C(=C/c2ccccc2)C(=O)/C(=C\c2ccccc2)C1	inactive
COc1cc(NC(=O)COc2ccccc2[N+](=O)[O-])ccc1NC(=O)c1cccs1	inactive
O=C(Cn1ncc(Cl)c(Cl)c1=O)Nc1ccc2c(c1)OCO2	inactive
O=C(c1ccccc1)c1cc(Cl)ccc1N1C(=O)C=CC1=O	inactive
O=C(N/N=C/c1ccc([N+](=O)[O-])o1)c1ccc(O)cc1	inactive
Cc1cc(Sc2ncnc(N)c2[N+](=O)[O-])ncn1	inactive
COc1cccc2sc(N3CCN(C(=O)c4ccc([N+](=O)[O-])o4)CC3)nc12	inactive
Cc1cccc2sc(N(CCCN(C)C)C(=O)c3nc4ccccc4s3)nc12	inactive
CN(C)c1ccc(C2=NOC(CN3C(=O)c4ccccc4S3(=O)=O)C2)cc1 (stereo unspecified)	inactive
